{"source": "PubChem BioAssay", "data": [{"tested_on": "Human papillomavirus type 1a protein E7 (residues 44-93)", "test": "HPV1a E7 fragment binders on microarrays, primary screen, biochemical, small-molecule microarray, residues 44-93, 635 nm fluorescence (AID 1108);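 note: E7 fragment applied at 1 µg/mL in TBST for 1 h at 4 C; score combines spot fluorescence with its signal to noise ratio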", "details": "small-molecule microarray binding, fluorescence 635 nm; higher = more signal", "values": [{"molecule": "CC(C)N1C(=O)c2ccccc2[C@](C)(C(=O)NCCN2CCOCC2)[C@@H]1c1ccc(CO)cc1", "composite z-score": 0.416}, {"molecule": "COCCCNC(=O)[C@@H]1c2ccccc2C(=O)N(Cc2ccccc2Cl)[C@H]1c1ccc(CO)cc1", "composite z-score": 0.867}, {"molecule": "CC(C)NC(=O)[C@@]1(c2ccc([N+](=O)[O-])cc2)CC(=O)N(C2CCCCC2)[C@@H]1c1ccc(CO)cc1I", "composite z-score": 0.621}, {"molecule": "C=C(CCCC)/C(=C/C[C@H](OC(C)=O)c1ccccc1OCCO)c1cc(C(=O)OC)ccc1OC", "composite z-score": 0.0187}, {"molecule": "COCCOC(=O)N1C(=O)[C@@]2(c3cc(C#Cc4ccc(OC)cc4)ccc31)[C@H](c1ccc(O)cc1)N1[C@H](c3ccccc3)[C@H](c3ccccc3)OC(=O)[C@H]1[C@@H]2C(=O)N1CCc2cc(OC)c(OC)cc2C1", "composite z-score": 1.32}, {"molecule": "O=C1C2C=CC(C(O)Cc3ccccc3)N(n3cnnc3)C2C(=O)N1Cc1ccccc1", "note": "(stereo not drawn)", "composite z-score": 0.625}, {"molecule": "C=CC[C@]1(C(=O)NCc2ccccc2)N=C(c2ccc(OCCCO)cc2)O[C@H]1c1ccccc1N=[N+]=[N-]", "composite z-score": 1.44}, {"molecule": "CCOC(=O)C[C@H]1[C@H](OC(=O)c2ccc(C(=O)c3ccccc3)cc2)[C@@H](NC(=O)c2ccc3ccccc3n2)c2cc(OCCCO)ccc2N1C(=O)c1ccccc1", "composite z-score": 0.997}, {"molecule": "CN(C)C(=O)[C@@]1(CCS(=O)(=O)c2ccccc2)COC(c2ccc(OCCCO)cc2)=N1", "composite z-score": 1.31}, {"molecule": "COc1ccccc1CN1C(=O)c2ccccc2[C@@H](C(=O)NC2CC2)[C@@H]1c1ccc(CO)cc1", "composite z-score": 0.0772}, {"molecule": "COC(=O)[C@H](Cc1ccccc1)N[C@@H](/C=C/C1CC1)[C@H](O)Cc1ccccc1", "composite z-score": -0.431}, {"molecule": "O=C1C2C=CC(C(O)c3cccc4ccccc34)N(Nc3ccccc3F)C2C(=O)N1c1ccccc1", "note": "(stereo not drawn)", "composite z-score": 1.45}, {"molecule": "O=C(CS)NCCCCCCNC(=O)[C@@H]1C[C@@H]2C(=O)N[C@@H](Cc3ccccc3)C(=O)N2[C@@H]1c1cccc(OCCO)c1", "composite z-score": 1.39}, {"molecule": "NC(=O)NCC#Cc1ccc2c(c1)[C@]1(C(=O)N2)[C@H](C(N)=O)[C@H]2C(=O)O[C@H](c3ccccc3)[C@H](c3ccccc3)N2[C@@H]1c1ccc(O)cc1", "composite z-score": 0.502}, {"molecule": "CCCC[C@@H]1C[C@H]1[C@@H](NC(=O)c1cccs1)c1ccc(-c2ccccc2)cc1", "composite z-score": 0.495}, {"molecule": "C=CCOC(=O)[C@H]1[C@@H]2C(=O)O[C@@H](c3ccccc3)[C@@H](c3ccccc3)N2[C@@H](c2ccc(OCCOC(=O)[C@@H]3C[C@@H]4C(=O)N[C@@H](CCCCNC(C)=O)C(=O)N4[C@@H]3c3ccc(O)cc3)cc2)[C@]12C(=O)Nc1ccccc12", "composite z-score": 1.32}, {"molecule": "CCCCCCc1nc(-c2ccc(OC)nc2)cc2c1[Si](C(C)C)(C(C)C)O[C@H]2c1ccccc1", "composite z-score": -0.103}, {"molecule": "CC(C)C(CO)N1C(=O)[C@@H]2C3C(=O)OCCC/C=C\\[C@H]3OC23C=CCN(CCN2CCOCC2)C(=O)[C@@H]13", "note": "(stereo partly drawn)", "composite z-score": -0.729}, {"molecule": "C=C(COC)/C(=C/C[C@@H](OC(C)=O)c1ccc(OCCO)cc1)c1cnc2ccccc2c1", "composite z-score": 0.487}, {"molecule": "CN(C)CCCCCCNC(=O)[C@@H]1C[C@@H]2C(=O)N[C@@H](Cc3ccccc3)C(=O)N2[C@@H]1c1ccc(O)cc1", "composite z-score": 1.13}, {"molecule": "Cc1nc2cc(Br)ccc2c(=O)o1", "composite z-score": 0.686}, {"molecule": "COCCOC(=O)N1C(=O)[C@@]2(c3ccccc31)[C@H](c1ccc(O)cc1)N1[C@H](c3ccccc3)[C@H](c3ccccc3)OC(=O)[C@H]1[C@@H]2C(=O)Nc1nc2ccccc2s1", "composite z-score": 1.19}, {"molecule": "COCC(=C=CC[C@@H](O)c1cccc(OCCO)c1)C[C@@H](O)c1ccccn1", "composite z-score": -0.768}]}, {"tested_on": "not listed separately", "test": "modulators of HCV replicon luciferase signal, primary screen, HCV replication inhibitor project, Huh7 cells, luciferase reporter (AID 1109);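 note: huh7 hepatoma cells harbouring a luciferase neomycin HCV replicon reporter; luciferase luminescence as measure of HCV replicon replication; test concentration not given here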", "details": "48 h, higher = more signal", "values": [{"molecule": "Cc1ccccc1C(O)C1C=CC2C(=O)N(c3ccccc3)C(=O)C2N1Nc1ccc(C(C)C)cc1", "note": "(stereo not drawn)", "z-score": 1.11}, {"molecule": "CCS[C@H]1[C@@H](C(=O)O)[C@H](c2ccc(C)cc2)N(S(=O)(=O)c2ccc(C)cc2)[C@@H]1CC", "z-score": 0.841}, {"molecule": "COc1cc(NN2C(C(O)c3ccco3)C=CC3C(=O)N(c4ccccc4)C(=O)C32)cc(OC)c1OC", "note": "(stereo not drawn)", "z-score": -0.937}, {"molecule": "CNS(=O)(=O)c1ccc(C)cc1", "z-score": -0.376}, {"molecule": "O=C1N(Cc2ccccc2)c2ccccc2[C@@H]2OC(c3ccc(OCCCO)cc3)=N[C@]12CCS(=O)(=O)c1ccccc1", "z-score": -1.38}, {"molecule": "COc1cc2c(cc1O)C(C1CC1)N(Cc1sc3ccccc3c1Cl)CC2", "note": "(stereo not drawn)", "z-score": -2.87}, {"molecule": "Oc1ccc2cc[n+](Cc3sc4ccccc4c3Cl)cc2c1", "z-score": 0.514}, {"molecule": "CC(C)N1C(=O)C[C@@](C(=O)NCC(F)(F)F)(c2ccc([N+](=O)[O-])cc2)[C@H]1c1ccc(CO)cc1", "z-score": -0.672}, {"molecule": "COCCCNC(=O)[C@@]1(C)c2ccccc2C(=O)N(C(C)C)[C@H]1c1ccc(CO)cc1", "z-score": -0.659}, {"molecule": "COCCOC(=O)N1C(=O)[C@@]2(c3cc(C#CCC(C(=O)OC)C(=O)OC)ccc31)[C@H](c1ccccc1OCCO)N1[C@H](c3ccccc3)[C@H](c3ccccc3)OC(=O)[C@H]1[C@@H]2C(=O)N1CCN(c2ncccn2)CC1", "z-score": -1.99}, {"molecule": "CCOC(=O)[C@H]1C/C=C/C[C@H](C(=O)OCC)C(=O)O[C@H]2[C@@H](OC)O[C@H](CO)[C@@H](OC(=O)c3c(OC)cccc3OC)[C@@H]2OC1=O", "z-score": -3.32}, {"molecule": "C=C(COC)/C(=C/C[C@@H](OC(=O)c1ccncc1)c1ccc(CO)o1)c1cc(C(=O)OC)ccc1OC", "z-score": -0.557}, {"molecule": "CC(C)N1C(=O)c2ccccc2[C@](C)(C(=O)NCCN2CCOCC2)[C@@H]1c1ccc(CO)cc1", "z-score": -0.366}, {"molecule": "COCCCNC(=O)[C@@H]1c2ccccc2C(=O)N(Cc2ccccc2Cl)[C@H]1c1ccc(CO)cc1", "z-score": 0.318}, {"molecule": "CC(C)NC(=O)[C@@]1(c2ccc([N+](=O)[O-])cc2)CC(=O)N(C2CCCCC2)[C@@H]1c1ccc(CO)cc1I", "z-score": -2.16}, {"molecule": "C=C(CCCC)/C(=C/C[C@H](OC(C)=O)c1ccccc1OCCO)c1cc(C(=O)OC)ccc1OC", "z-score": -2.06}, {"molecule": "COCCOC(=O)N1C(=O)[C@@]2(c3cc(C#Cc4ccc(OC)cc4)ccc31)[C@H](c1ccc(O)cc1)N1[C@H](c3ccccc3)[C@H](c3ccccc3)OC(=O)[C@H]1[C@@H]2C(=O)N1CCc2cc(OC)c(OC)cc2C1", "z-score": -0.296}, {"molecule": "O=C1C2C=CC(C(O)Cc3ccccc3)N(n3cnnc3)C2C(=O)N1Cc1ccccc1", "note": "(stereo not drawn)", "z-score": -0.53}, {"molecule": "C=CC[C@]1(C(=O)NCc2ccccc2)N=C(c2ccc(OCCCO)cc2)O[C@H]1c1ccccc1N=[N+]=[N-]", "z-score": -0.368}, {"molecule": "CCOC(=O)C[C@H]1[C@H](OC(=O)c2ccc(C(=O)c3ccccc3)cc2)[C@@H](NC(=O)c2ccc3ccccc3n2)c2cc(OCCCO)ccc2N1C(=O)c1ccccc1", "z-score": -1.63}, {"molecule": "CN(C)C(=O)[C@@]1(CCS(=O)(=O)c2ccccc2)COC(c2ccc(OCCCO)cc2)=N1", "z-score": -2.25}, {"molecule": "COc1ccccc1CN1C(=O)c2ccccc2[C@@H](C(=O)NC2CC2)[C@@H]1c1ccc(CO)cc1", "z-score": -1.3}, {"molecule": "COC(=O)[C@H](Cc1ccccc1)N[C@@H](/C=C/C1CC1)[C@H](O)Cc1ccccc1", "z-score": -0.95}, {"molecule": "O=C1C2C=CC(C(O)c3cccc4ccccc34)N(Nc3ccccc3F)C2C(=O)N1c1ccccc1", "note": "(stereo not drawn)", "z-score": -0.69}, {"molecule": "O=C(CS)NCCCCCCNC(=O)[C@@H]1C[C@@H]2C(=O)N[C@@H](Cc3ccccc3)C(=O)N2[C@@H]1c1cccc(OCCO)c1", "z-score": -0.698}, {"molecule": "NC(=O)NCC#Cc1ccc2c(c1)[C@]1(C(=O)N2)[C@H](C(N)=O)[C@H]2C(=O)O[C@H](c3ccccc3)[C@H](c3ccccc3)N2[C@@H]1c1ccc(O)cc1", "z-score": 0.408}, {"molecule": "CCCC[C@@H]1C[C@H]1[C@@H](NC(=O)c1cccs1)c1ccc(-c2ccccc2)cc1", "z-score": -2.05}, {"molecule": "C=CCOC(=O)[C@H]1[C@@H]2C(=O)O[C@@H](c3ccccc3)[C@@H](c3ccccc3)N2[C@@H](c2ccc(OCCOC(=O)[C@@H]3C[C@@H]4C(=O)N[C@@H](CCCCNC(C)=O)C(=O)N4[C@@H]3c3ccc(O)cc3)cc2)[C@]12C(=O)Nc1ccccc12", "z-score": -0.413}, {"molecule": "CCCCCCc1nc(-c2ccc(OC)nc2)cc2c1[Si](C(C)C)(C(C)C)O[C@H]2c1ccccc1", "z-score": -0.657}, {"molecule": "CC(C)C(CO)N1C(=O)[C@@H]2C3C(=O)OCCC/C=C\\[C@H]3OC23C=CCN(CCN2CCOCC2)C(=O)[C@@H]13", "note": "(stereo partly drawn)", "z-score": 0.0618}, {"molecule": "C=C(COC)/C(=C/C[C@@H](OC(C)=O)c1ccc(OCCO)cc1)c1cnc2ccccc2c1", "z-score": -1.19}, {"molecule": "CN(C)CCCCCCNC(=O)[C@@H]1C[C@@H]2C(=O)N[C@@H](Cc3ccccc3)C(=O)N2[C@@H]1c1ccc(O)cc1", "z-score": 2.17}, {"molecule": "Cc1nc2cc(Br)ccc2c(=O)o1", "z-score": -0.569}, {"molecule": "COCCOC(=O)N1C(=O)[C@@]2(c3ccccc31)[C@H](c1ccc(O)cc1)N1[C@H](c3ccccc3)[C@H](c3ccccc3)OC(=O)[C@H]1[C@@H]2C(=O)Nc1nc2ccccc2s1", "z-score": -0.993}, {"molecule": "COCC(=C=CC[C@@H](O)c1cccc(OCCO)c1)C[C@@H](O)c1ccccn1", "z-score": 0.0065}]}]}
